PubChem BioAssay AID1347416 (National Center for Advancing Translational Sciences (NCATS), 2020)
Out of some 4,100 compounds screened, about 1,600 (39%) were called active. Roughly 25% stayed inconclusive and do not appear here. The call rests on the fitted dose curve; in most records, active means well fitted inhibition curve with a large enough effect; inconclusive means small, poorly fitted or top-dose-only effect; inactive means no such curve, though single readings can be large or run the other way. Some of the results follow.

Test: qHTS Validation assay for Inhibitors of Plasmodium falciparum Dd2 growth in vitro; further: nearly all actives have a fitted effect of over 70% in size
Settings: P. falciparum Dd2 in RBCs, SYBR Green growth, 72 h; series mostly up to 28.7 µM; activity change, negative = inhibition: at the top concentration
Summary of the method: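 P. falciparum Dd2-infected red blood cells (2.5% hematocrit, 0.3% parasitemia) grown 72 h at 37 °C under 5% O2 with compounds in a titration, 29 uM to 0.5 nM final. Growth read as SYBR Green-1 fluorescence after ~16 h lysis; artesunate 300 nM as positive control.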
On the % scale 0 is the no-effect control and ±100 the full control effect; potency means the concentration at half of the fitted maximal effect.

SMILES	Potency	activity change, negative = inhibition
CN(Cc1cccn1C)S(C)(=O)=O		30.2% [at 57.5 µM] (inactive)
CCOc1cccc(/C=N/Nc2nc(N3CCCC3)nc(N3CCCC3)n2)c1O		-13.7% (inactive)
O=C1C2=C(Nc3ccccc3SC2c2c(F)cccc2Cl)c2ccccc21 (stereo unspecified)	9.44 µM (active)	
COc1cncc(-c2cc(C(=O)NCc3cccnc3)c3c(c2)N(C)CCO3)c1		9.35% [at 43.1 µM] (inactive)
CCN(Cc1ccccc1)Cc1c(O)ccc2oc(C)c(C(=O)Nc3ccccc3C)c12	4.73 µM (active)	
CC(C)(C)CC(=O)Nc1ccc(S(=O)(=O)N2CCCC2)cc1		23.1% (inactive)
c1ccc(Nc2nc(NCc3ccco3)c3ccccc3n2)cc1	1.68 µM (active)	
COCCN1CCCCCC(O)c2cc(C(=O)NCCc3ccccc3)ccc21 (stereo unspecified)		-13.9% (inactive)
CCCNC(=O)Nc1ccc(OC2CCN(C(=O)CC)C2)nc1 (stereo unspecified)		-27.2% (inactive)
CCOC(=O)c1c(CN2CCN(c3ccccc3)CC2)oc2cc(Br)c(O)cc12	1.88 µM (active)	
O=C(CCn1c(=O)c2cccn2c2cccnc21)NCc1cccc(Br)c1		-0.311% (inactive)
Cc1cc(Nc2ccc3ccccc3c2)n2ncnc2n1	0.596 µM (active)	
Cc1ccccc1C(=O)NNc1ccc(-c2csnn2)cc1		37.5% (inactive)
COc1cc2c3nnc(-c4ccc(F)cc4)c-3cn(Cc3ccccc3F)c2cc1OC	3.76 µM (active)	
Cc1ccccc1Nc1nnc(SCc2cc(=O)n3ccsc3n2)s1		4.3% (inactive)
COc1ccccc1NC(=O)CSc1nc2c(oc3ccccc32)c(=O)n1-c1ccc(C)cc1	15 µM (active)	
CC(C)CNC(=O)c1nc(-c2ccc(Cl)cc2)c2cnccn12	8.63 µM (active)	
COC(=O)[C@@H]1Cc2c([nH]c3ccccc23)[C@H]2C[C@H](N3CCCCC3)C[C@@H](c3ccccc3F)N21	5.96 µM (active)	
CC(NC(=O)c1ccc(NC(=O)c2ccco2)cc1)c1ccccc1 (stereo unspecified)		117% (inactive)
CCc1cccc(-n2c(=O)c3cccnc3n2CC(=O)NCc2ccccc2)c1	1.68 µM (active)	
COc1ccccc1N1CCN(C(=O)c2ccc3c(=O)n(Cc4ccc5c(c4)OCO5)c(=O)[nH]c3c2)CC1	2.99 µM (active)	
CC1=C[C@@H](CNS(C)(=O)=O)[C@H](C(C)C)C[C@H]1Cc1nnc(-c2ccccc2F)o1		18.4% [at 43.1 µM] (inactive)
COc1ccc(-c2nc3ccccc3o2)cc1NC(=O)COc1c(C)cc(Cl)cc1Cl		13.1% (inactive)
O=C(Nc1cccc(F)c1)N1CCC(Oc2ncccc2C(=O)N2CCCCC2)C1 (stereo unspecified)		-19.9% (inactive)

SMILES	Potency	activity change, negative = inhibition
CC(C)(C)c1ccc(CN(Cc2ccccc2)C(c2ccccn2)c2nnnn2C(C)(C)C)cc1 (stereo unspecified)	4.73 µM (active)	
CCOC(=O)c1c(-c2ccccc2)oc2ccc(O)c(CN3CCCC3)c12	0.596 µM (active)	
O=C(CCC1CCN(S(=O)(=O)c2ccccc2)CC1)NCc1ccc(F)cc1		-28.6% (inactive)
Cc1cc(Nc2cccc(Cl)c2)nc(NCc2ccccc2)n1	8.41 µM (active)	
COCCCNC(=O)c1ccc2c(c1)CC(=O)N2Cc1ccccc1		1.11% (inactive)
CC1=C[C@@H](CNC(C)C)[C@H](C(C)C)C[C@H]1Cc1nnc(-c2ccc(C)cc2)o1	13.7 µM (active)	
CC1CCN(c2ccc(C(=O)NCc3ccco3)cc2[N+](=O)[O-])CC1	6.68 µM (active)	
CCOc1ccc(CCNC(=O)Nc2ccccc2)cc1OCC	5.31 µM (active)	
CCOC(=O)c1cc(Sc2ccccc2N)cc(C(=O)OCC)n1		-6.23% (inactive)
Cc1cn2nc(C(=O)N3CCC(NC(=O)c4nccc5ccccc45)CC3)cc2c(=O)[nH]1		33.3% (inactive)
COC(=O)c1ccc(NC(=O)Nc2cccc(F)c2)cc1		-29.7% (inactive)
CCCCCCCc1c(C)nc(N2CCOCC2)[nH]c1=O	5.31 µM (active)	
CN(CC1CCN(CCc2ccc(Cl)cc2)CC1)C(=O)c1ccccc1C#N		-11.9% (inactive)
COc1cccc(OC)c1C(=O)NC(=S)Nc1ccc2c(c1)C(=O)N(C)C2=O	0.944 µM (active)	
Cc1ccc(CN2CCc3nc(C4CC4)nc(-c4ccc(O)cc4)c3CC2)cc1	4.73 µM (active)	
Cc1cccc(-c2cc(C3CCN(C(=O)Nc4ccccc4Cl)CC3)[nH]n2)c1		-13.2% (inactive)
Oc1ccccc1Nc1nc(NCc2ccco2)c2ccccc2n1	2.99 µM (active)	
Oc1c(C(Nc2ccccn2)c2ccccc2F)ccc2cccnc12 (stereo unspecified)	9.44 µM (active)	
O=C1NC(=O)/C(=C\c2ccc(N3CCOCC3)o2)N1	9.44 µM (active)	
COc1cccc(CNC(=O)CN2C(=O)NC3(CCC(C(C)(C)C)CC3)C2=O)c1 (stereo unspecified)		-13.8% (inactive)
Cc1noc(C)c1-c1cc2cc(CN(C)C)oc2c(NCCOc2ccccc2)n1	15.3 µM (active)	
CCN1CCN(c2cc(C)c3cc(NC(=O)/C=C/c4ccc(OCCC(C)C)cc4)ccc3n2)CC1	2.11 µM (active)	
COc1ccc(-c2noc(CCCC(=O)N3CCCC3c3nc(C4CCOCC4)no3)n2)cc1OC (stereo unspecified)		-2.3% (inactive)
c1ccc2c(NCCc3c[nH]c4ccccc34)c3ccccc3nc2c1	1.88 µM (active)	

SMILES	Potency	activity change, negative = inhibition
CN(C)c1cc(=O)c2ccnc(-c3ccccc3F)c2o1		0% [at 57.5 µM] (inactive)
CCn1nc(C)c(-c2cc(C(=O)NCCc3noc(-c4ccccc4)n3)no2)c1C		-0.509% (inactive)
CCN1C(=O)C2CC3(CCN(C(=O)CCc4nc5ccccc5[nH]4)CC3)CN2C1=O (stereo unspecified)		13.2% (inactive)
COc1nc(N=C(N)N)nc2c(C)cccc12		6.43% (inactive)
CC1=C(C(=O)NCc2ccccn2)C2(CCC(C)CC2)OC1=O (stereo unspecified)		26.2% (inactive)
CCOC(=O)c1ccc(NC(=O)Cn2c(-c3cnccn3)nc(C)c(CCO)c2=O)cc1		0% (inactive)
NNC(=O)CN1C(c2cccc(Cl)c2)=Nc2ccc(Br)cc2C1c1ccccc1 (stereo unspecified)	2.66 µM (active)	
Cc1onc(-c2ccc(Cl)cc2)c1-c1ccnn1S(=O)(=O)c1ccc(Cl)cc1	1.88 µM (active)	
O=C(Nc1ccc2c(N3CCOCC3)ncnc2c1)c1cccc(Br)c1	4.22 µM (active)	
Cc1ccsc1C(=O)Nc1cccc(-c2nnc3n2CCCC3)c1		-10.3% (inactive)
CCN1CCN(C(=O)c2ccc3c(Cl)c4c(nc3c2)CCCC4)CC1		-2.92% (inactive)
Oc1cccc(C(Nc2nccs2)c2ccc3cccnc3c2O)c1 (stereo unspecified)	7.5 µM (active)	
COc1nc2c(cc1CNC(=O)C(C)(C)OC)C(=O)N(CCc1ccccn1)C2		42.1% (inactive)
O=C(NC(=S)Nc1ccc(NC(=O)c2cccs2)cc1)c1ccco1	9.44 µM (active)	
Cc1ccccc1Nc1cc(C)c2c(O)cccc2n1	5.31 µM (active)	
CCc1ccccc1CN1CCC(CO)(CN2CCCC2)CC1		0.298% (inactive)
O=C(Nc1ccc(Cl)cc1)Nc1ccc2c(c1)N1CCN=C1S2	5.31 µM (active)	
COc1ccc(-n2nc(C3CCN(Cc4ccncc4)CC3)[nH]c2=O)cc1		10.1% (inactive)
CC(C)c1noc(-c2cccn3c(CNC(=O)c4cc(F)ccc4Cl)nnc23)n1		5.47% (inactive)
O=C(/C(=C/c1ccc(Cl)cc1)c1nc2ccccc2[nH]1)c1cccs1	2.11 µM (active)	
O=C(CCc1cc(Cl)no1)N1CCc2nc3cc(-c4ccccc4)[nH]n3c(=O)c2C1		-14.8% (inactive)
Cn1cnc(S(=O)(=O)N2CCCC(Cc3noc(-c4cccnc4)n3)C2)c1 (stereo unspecified)		19.2% (inactive)
c1cnc(N2CCOCC2)c(OC2CCNC2)n1 (stereo unspecified)	7.5 µM (active)	
N#Cc1ccccc1CN1CCC([C@@H]2CNC[C@H]2CO)CC1		24.7% (inactive)

SMILES	Potency	activity change, negative = inhibition
COc1cccc(NC(=O)c2cccc3c(=O)c4c([nH]c23)CCCC4)c1	2.99 µM (active)	
O=C(c1ccco1)c1cn(CCOc2ccc(F)cc2)c2ccccc12	6.68 µM (active)	
O=C1CCC2(CCN1)CCN(S(=O)(=O)c1cccnc1)CC2		0.806% (inactive)
O=C(c1ccc(F)c(Cl)c1)N1CCN(c2cc(C(F)(F)F)ncn2)CC1		5.98% (inactive)
CCc1nc(NCc2cn[nH]c2-c2ccc(Cl)cc2)c2cnn(C)c2n1		56.2% (inactive)
Cc1ccc(CC(=O)NCc2nnc3c(-c4nc(C(C)C)no4)cccn23)cc1		2.86% (inactive)
COC(=O)c1cccc(NC(=S)N[C@H]2CO[C@H]3[C@@H]2OC[C@H]3OC(=O)Nc2ccccc2)c1		7.55% (inactive)
COCCn1cnc2ccc(-c3ccccc3)nc2c1=O		-1.86% [at 57.5 µM] (inactive)
Cc1n[nH]c(=S)n(/N=C/c2cccs2)c1=O		16.4% (inactive)
Cc1ccc(O)c(CN2CCCC(c3nc(CC(C)C)no3)C2)c1 (stereo unspecified)	9.44 µM (active)	
O=C(C1CC1)N1CCC(c2nc(C3CCOCC3)no2)CC1		0% (inactive)
Cc1c(Cl)cccc1Nc1nn2c(=O)c3ccc(C(=O)NCCc4ccccc4)cc3nc2s1	7.5 µM (active)	
CCOc1cc(NC(=S)NC)c(OCC)cc1NC(=O)c1ccco1		4% (inactive)
Cn1nc(C(F)(F)F)c(Cl)c1C(=O)N[C@@H]1CCNC[C@H]1O		48% (inactive)
COc1ccc(-n2nc(C3CCN(Cc4ccc(C(F)(F)F)cc4)CC3)[nH]c2=O)cc1		-12% (inactive)
COc1cccc(NC(=O)CN(C)C(=O)c2ccc(-c3cccc(C(F)(F)F)c3)o2)c1	0.596 µM (active)	
CCCN1C(CC(C)C)=NS(=O)(=O)c2cc(NC(=O)c3ccco3)ccc21	7.5 µM (active)	
Cn1c2ccc(F)cc2c2nnc(SCCN3CCCCC3)nc21	15 µM (active)	
CCN(CC)C(=O)C(C)[C@@H]1CC[C@@]2(C)CC[C@H](NC(=O)c3cnccn3)[C@@H](C)[C@@H]2[C@H]1O (stereo partly specified)		-37% [at 43.1 µM] (inactive)
CCN(CC)CCC(c1ccc(OC)cc1)c1c(O)cc(OC)cc1OC (stereo unspecified)	6.68 µM (active)	
CCc1ccc(CN(C(=O)c2nc(SC)ncc2Cl)C2CCS(=O)(=O)C2)cc1 (stereo unspecified)		-8.57% (inactive)
CC1=C[C@@H](CN2CCC(C)CC2)[C@H](C(C)C)C[C@H]1Cc1nnc(-c2cccnc2)o1	15.3 µM (active)	
COc1cnc(-c2ccccn2)nc1Oc1ccc(C(C)(C)C)cc1		66.3% (inactive)
Oc1ccc(CN2CC(CNc3ccccc3)C3(C2)CN(c2ccccc2)C3)cc1 (stereo unspecified)	0.611 µM (active)	
